In the library only some 12% were active in any assay of this set; here they are far more common.
Sfp PPTase inh – qHTS Assay for Inhibitors of Bacillus subtilis Sfp phosphopantetheinyl transferase (PPTase); 4'-phosphopantetheinyl transferase ffp (Bacillus subtilis), Q9F4F7; Biochemical Sfp PPTase activity, qHTS; Potency, µM, actives largely listed as inhibitors; 310,000 tested, 3.5% active; AID 1490, 2009;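 note: the enzyme is Sfp with the accession as filed and its product quenches rhodamine fluorescence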
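Compounds were incubated with enzyme (final 15 nM) for 15 min at room temperature before substrate addition started the reaction. Fluorescence at 525 nm excitation, 598 nm emission was recorded immediately and after 30 minutes.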
RORg inh – qHTS for inhibitors of ROR gamma transcriptional activity; Nuclear receptor ROR-gamma (Mus musculus), P51450; Drosophila S2 Gal4-RORgamma UAS-luciferase reporter, 20 h; Potency, µM (series often up to 53.6 µM), usual class: inhibitors; 310,000 tested, 5.4% active; note: nearly all actives have a fitted effect of over 60% in size
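Luciferase reporter read in Schneider cells carrying Gal4-RORγ (mouse) and UAS-Photinus luciferase; cells given compound 1 h before 700 uM copper sulfate induction, then incubated 20 h at ambient temperature.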
ALDH1A1 block – qHTS Assay for Inhibitors of Aldehyde Dehydrogenase 1 (ALDH1A1); Purified ALDH1A1, NADH fluorescence, propionaldehyde substrate; Potency, µM (highest dose often 75.3 µM), most hits filed as inhibitors; 220,000 tested, 7.3% active; active = well fitted inhibition curve with a large enough effect, not every such curve was filed as active; inconclusive = small, poorly fitted or top-dose-only effect, or another doubt; inactive = no such curve, though single readings can be large or run the other way
Target sequence (P00352 whole entry, looked up): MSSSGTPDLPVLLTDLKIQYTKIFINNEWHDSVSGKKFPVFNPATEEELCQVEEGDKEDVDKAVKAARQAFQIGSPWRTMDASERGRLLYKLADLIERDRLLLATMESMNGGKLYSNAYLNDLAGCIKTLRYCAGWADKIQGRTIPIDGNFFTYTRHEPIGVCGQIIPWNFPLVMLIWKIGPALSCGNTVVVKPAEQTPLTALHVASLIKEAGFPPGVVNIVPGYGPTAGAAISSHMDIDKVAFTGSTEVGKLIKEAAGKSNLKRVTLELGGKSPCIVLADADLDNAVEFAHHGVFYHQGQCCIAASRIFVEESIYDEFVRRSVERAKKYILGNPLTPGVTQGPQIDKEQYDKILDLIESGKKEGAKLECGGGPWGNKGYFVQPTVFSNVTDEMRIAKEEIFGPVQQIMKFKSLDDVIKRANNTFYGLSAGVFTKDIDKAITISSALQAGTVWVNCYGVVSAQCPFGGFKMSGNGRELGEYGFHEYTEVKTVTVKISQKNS
VP16 counter – VP16 counterscreen qHTS for inhibitors of ROR gamma transcriptional activity; Drosophila S2 Gal4-VP16 UAS-luciferase, luminescence, 20 h; Potency, µM (highest dose often 53.6 µM), hits mostly inhibitors; 310,000 tested, 3.5% active;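 note: Gal4-VP16 expression switched on by copper sulfate through the metallothionein promoter; nearly all actives have a fitted effect of over 50% in size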
PLK1 PBD inh – qHTS for Inhibitors of PLK1-PDB (polo-like kinase 1 - polo-box domain): Primary Screen; 360,000 tested, 2.8% active; Serine/threonine-protein kinase PLK1 (Homo sapiens), P53350; Potency, µM, actives largely listed as inhibitors; Plk1 PBD binding of FITC phosphopeptide, fluorescence polarization; AID 720504, 2013; note: series mostly up to about 57 µM; nearly all actives have a fitted effect of over 65% in size
Of the large screens only hits and unclear results are named; the others gave an inactive call. Unless noted, calls come from the whole dose curve; as a rule, active = well fitted curve in the direction sought with a large enough effect; inconclusive = small, poorly fitted or top-dose-only effect, or another doubt; inactive = no such curve, though single readings can be large; an effect the other way counts as inactive or inconclusive.

C#CCCCO/N=C1/C[C@@H](O)[C@@H](O)[C@@H]2[C@@H]3C(=O)N(c4cccc(Oc5ccccc5)c4)C(=O)[C@H]3CC[C@@H]12	none (no result: PLK1 PBD inh)
c1ccc2[nH]c(-c3ccncc3)nc2c1	ALDH1A1 block inconclusive
CC1(C(=O)Nc2ccccc2F)CCN1C(=O)Cc1cc(F)ccc1F (stereo not drawn)	none (no result: Sfp PPTase inh, RORg inh, ALDH1A1 block, VP16 counter)
COc1ccc(-n2ncc3c2CC(C)(C)CC3NC(=O)c2cn[nH]c2)cc1 (stereo not drawn)	none (no result: ALDH1A1 block)
CCN1/C(=C/C(=O)c2ccco2)Sc2ccccc21	Sfp PPTase inh 50µM, ALDH1A1 block 25µM, PLK1 PBD inh inconclusive
Cc1ccc(C)c(NC(=O)c2ccccc2C(=O)c2ccccc2)c1	none (no result: PLK1 PBD inh)
CCc1ccc(-c2cc(C(=O)N/N=C/c3c[nH]c4ccccc34)[nH]n2)cc1	RORg inh 11µM, VP16 counter 13µM
Cc1c(N2C(=O)/C(=C\c3ccc(N(C)C)cc3)N(C)C2=S)c(=O)n(-c2ccccc2)n1C	RORg inh inconclusive, ALDH1A1 block 4.47µM
COc1ccc(/C=C2\CCCC(C(=O)C(F)(F)F)=C2O)cc1	ALDH1A1 block 0.45µM, PLK1 PBD inh inconclusive
COc1ccc(-n2nc3c(N4CCC(C(=O)NCc5ccccc5C)CC4)nnc(C)c3c2C)cc1	none (no result: ALDH1A1 block)
CCN1C(=O)[C@H]2[C@H]3[C@H](O)[C@H](O)C/C(=N/OCc4ccccc4)[C@H]3CC[C@@H]2C1=O	none (no result: PLK1 PBD inh)
Cc1ccc(-n2c(C)cc(C=C3C(=O)CC(C)(C)CC3=O)c2C)cc1	ALDH1A1 block 0.891µM
CCCNC(=O)COC(=O)c1ccc(S(=O)(=O)N2CCCC2)cc1	none
O=C(CNC(=O)c1ccccc1C(=O)O)c1ccccc1	ALDH1A1 block 25µM
O=C(N/N=C/C=C/c1ccccc1[N+](=O)[O-])c1cccs1	RORg inh inconclusive, VP16 counter inconclusive
O=C(O)CN(CC(=O)O)c1ccccc1OCCOc1ccccc1N(CC(=O)O)CC(=O)O	none (no result: ALDH1A1 block, PLK1 PBD inh)
COc1ccccc1-c1ccc2ncnc(Nc3ccccc3)c2c1	ALDH1A1 block inconclusive (no result: PLK1 PBD inh)
Cc1cccc2nc(CSCc3ccco3)cn12	Sfp PPTase inh 32µM, RORg inh inconclusive, PLK1 PBD inh inconclusive
Cc1nn(-c2ccccc2)c2c1C(c1ccccc1)C(C#N)=C(N)O2 (stereo not drawn)	RORg inh inconclusive, ALDH1A1 block 3.55µM, PLK1 PBD inh 26.7µM
Clc1ccc(-c2nc3c4ccccc4ccn3c2Cc2ccccc2)cc1	none (no result: Sfp PPTase inh, RORg inh, ALDH1A1 block, VP16 counter)
O=C(O)c1ccc(COc2ccccc2/C=C2\NC(=O)N(Cc3ccc(F)cc3)C2=O)cc1	PLK1 PBD inh 67µM
CC(=O)Nc1cccc(-c2ccnc3c2CC(C(=O)Nc2ccc(Cl)cc2)O3)c1 (stereo not drawn)	none (no result: Sfp PPTase inh, RORg inh, ALDH1A1 block, VP16 counter)
O=C(c1ccco1)N1CCC(n2nnc3ccccc32)CC1	ALDH1A1 block 25µM
COc1ccc(C(CNC(=O)C(C)(C)Oc2ccc(Cl)cc2)N2CCOCC2)cc1 (stereo not drawn)	none (no result: Sfp PPTase inh, RORg inh, ALDH1A1 block, VP16 counter)
CCc1nc(SCC(=O)Nc2ccc(N(CC)CC)cc2)n[nH]1	PLK1 PBD inh 30µM (no result: Sfp PPTase inh, RORg inh, ALDH1A1 block, VP16 counter)
CCN(CC)CCC(=O)c1ccc(F)cc1	RORg inh inconclusive, ALDH1A1 block 1.1µM, VP16 counter inconclusive, PLK1 PBD inh 11µM
COC(=O)C1=C(C)N(Cc2ccccc2)[C@]23O[C@](C(=O)OC)(C(=O)N2C1c1ccccc1)C(C(=O)OC)=C3C(=O)OC (stereo partly drawn)	none (no result: PLK1 PBD inh)
CCCn1c(SCC(=O)Nc2ccc(S(=O)(=O)N3CCOCC3)cc2)n[nH]c1=O	none (no result: Sfp PPTase inh, RORg inh, ALDH1A1 block, VP16 counter)
COc1cccc(N2CCN(C(=O)c3cc4c(s3)CCCCC4)CC2)c1	none (no result: Sfp PPTase inh, RORg inh, ALDH1A1 block, VP16 counter)
Cc1nc(-c2cccc(S(=O)(=O)N3CC(C)OC(C)C3)c2)cs1 (stereo not drawn)	none
CC1(C)CC2C1CCC1(C)OC2(C)CCC1O (stereo not drawn)	none (no result: PLK1 PBD inh)
C#CC(=O)N(c1ccc(OC)cc1OC)C(C(=O)NC1CCCC1)c1cccs1 (stereo not drawn)	RORg inh 6.3µM, VP16 counter 7.9µM, PLK1 PBD inh 24µM
CNC(=O)C(Sc1nc(C)nc2c1oc1ccccc12)C(C)=O (stereo not drawn)	Sfp PPTase inh 50.1µM, ALDH1A1 block 12.6µM, VP16 counter 7.08µM
CCC1=NN(C(=O)c2cccc([N+](=O)[O-])c2)C(O)(c2ccc(C)cc2)C1 (stereo not drawn)	RORg inh 5µM, VP16 counter 5.6µM (no result: ALDH1A1 block)
S=c1[nH]c2ccc(Cl)cc2[nH]1	ALDH1A1 block 8.91µM, PLK1 PBD inh 10.6µM
Nc1ccc(Oc2ccc3c(c2)C(=O)N(CC2CCCO2)C3=O)cc1 (stereo not drawn)	ALDH1A1 block 28µM
Cc1ccc(-c2nc3c(c(=O)[nH]c(=O)n3Cc3ccccc3)n2C)s1	none (no result: ALDH1A1 block, PLK1 PBD inh)
O=C1CCC(=O)N1c1cccc(OS(=O)(=O)c2ccccc2)c1	ALDH1A1 block 0.35µM
CCC(C(=O)OCC(=O)NC(=O)NC(C)(C)C)c1ccccc1 (stereo not drawn)	PLK1 PBD inh 27µM
O=C(O)c1ccc(COc2ccccc2C=C2C(=O)c3ccccc3C2=O)cc1	ALDH1A1 block inconclusive, PLK1 PBD inh 0.47µM
Fc1ccc(NC(=S)Nc2ccccc2OC(F)F)cc1Cl	RORg inh inconclusive, ALDH1A1 block inconclusive, VP16 counter inconclusive
O=C1C(Cc2ccc(O)cc2)NC(=S)N1C1CCCCC1 (stereo not drawn)	none (no result: ALDH1A1 block)
OC(CNCc1ccccc1F)(c1ccc(F)cc1)c1ccc(F)cc1	RORg inh 7.9µM, VP16 counter inconclusive
CC#CC(=O)Nc1cc2c(Nc3ccc(F)c(Cl)c3)ncnc2cn1	none (no result: ALDH1A1 block, PLK1 PBD inh)
O=C(N/N=C/c1ccccc1Cl)c1n[nH]c2c1CCCC2	RORg inh 2.8µM, VP16 counter inconclusive
Fc1c(F)c(F)c(N=Cc2ccc3ncccc3c2)c(F)c1F	ALDH1A1 block 8.9µM
CCOC(=O)c1c(NC(=O)Cn2cnc3scc(-c4ccc(C)cc4)c3c2=O)sc(C)c1C	ALDH1A1 block 14.1µM
CC(C)(C)C(=O)N1CCN(C(=O)c2ccco2)CC1	none (no result: ALDH1A1 block)
O=C1C[C@H](c2ccccc2Cl)N1S(=O)(=O)c1ccccc1[N+](=O)[O-]	none (no result: ALDH1A1 block, PLK1 PBD inh)
CN(C)CCn1c(NC(=O)c2ccc(Cl)cc2)nc2ccccc21	RORg inh 1.1µM, ALDH1A1 block inconclusive, VP16 counter 1.4µM
CCc1ccc(Nc2ccc3nonc3c2[N+](=O)[O-])cc1	none (no result: Sfp PPTase inh, RORg inh, ALDH1A1 block, VP16 counter)
O=C(CCCCCN1C(=O)CCC1=O)Nc1ccc2c(c1)OCO2	ALDH1A1 block inconclusive, PLK1 PBD inh 23.8µM
Cc1cc(C(=O)NCC(=O)O)c(C)o1	none
O=c1[nH]cnc2nc[nH]c12	Sfp PPTase inh 79µM, ALDH1A1 block inconclusive (no result: PLK1 PBD inh)
CCCOc1cccc(-c2cc(C(=O)NNC(=S)NCC)c3ccccc3n2)c1	RORg inh inconclusive, ALDH1A1 block inconclusive, VP16 counter inconclusive
CCOc1ccc(N2CC(C(=O)NCc3cccc(C)c3)CC2=O)cc1 (stereo not drawn)	ALDH1A1 block inconclusive, PLK1 PBD inh 5.97µM
COc1cc(CN2C(=S)NC(C)(C)CC2(C)O)cc(OC)c1 (stereo not drawn)	RORg inh 3.5µM, ALDH1A1 block inconclusive, VP16 counter 11µM
